Spn MK inh: S. pneumoniae MK inhibitors, primary screen, biochemical, PK/LDH-coupled NADH absorbance; purified MK, PK/LDH-coupled NADH absorbance 340 nm; inhibition, % at 10 µM; hit rate 0.48% among 65,000; AID 555, 2006;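 active = ranked among the strongest by inhibition in the single 10 µM screen, a fixed top-ranked set picked for dose follow-up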
NADH coupling: inhibitors of PK/LDH coupling enzymes, profiling panel, artefact control, biochemical, MLSMR library | IC50, µM (top dose mostly 10 µM), for the others: at the highest dose inhibition | hit rate 0.02% among 65,000 | coupled PK/LDH NADH assays, four targets;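 active = single-dose screening hits from any of four coupled enzyme assays that gave an IC50 when retested across doses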;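 also: the DPM-DC format reads NADH fluorescence rather than 340 nm absorbance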
Spn DPM-DC inh: S. pneumoniae DPM-DC inhibitors, primary screen, biochemical, PK/LDH-coupled NADH fluorescence; diphosphomevalonate decarboxylase (Streptococcus pneumoniae D39); purified DPM-DC; calls only at 10 µM; hit rate 0.49% among 65,000;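 active = the 320 compounds with the highest percent inhibition in the single-dose primary screen, excluding strongly autofluorescent ones, cut at about 32% in these data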;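 also: kinetic rate of NADH fluorescence loss reporting ADP formed by the decarboxylase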
Autofluor 339: intrinsic fluorescence of library compounds, ex339/em460 – biochemical, MLSMR library, data from DPM-DC assay, artefact control, profiling panel | compound autofluorescence, ex339/em460 nm, NADH buffer; active compounds read high; 1 = no-compound wells, NADH background | fluorescence fold increase at 10 µM | hit rate 5.5% among 65,000 | AID 709, 2007;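 active = at 10 µM, mean starting fluorescence two-fold or more over control wells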;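 also: signal is the first read of a kinetic run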
Spn PMK inh: S. pneumoniae PMK inhibitors, primary screen, biochemical, mevalonate pathway, pilot trial included; phosphomevalonate kinase (Streptococcus pneumoniae D39); purified PMK, PK/LDH-coupled NADH absorbance 340 nm; inhibition, % at 10 µM; hit rate 0.49% among 65,000;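 active = top-ranked compounds by inhibition in the single 10 µM screen, taking a fixed number of the strongest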;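 also: 0% = full reaction with DMSO carrier and 100% = background rate without enzyme reaction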
Numbers without * were called inactive; i = inactive; / = no result given; + = active, no number. A selection: hits, their analogues and other compounds. The true share with any hit is near 6.6%.

SMILES	Spn MK inh	NADH coupling	Spn DPM-DC inh	Autofluor 339	Spn PMK inh
CCC(Oc1ccc2c(c1)C(=O)CC(C)(C)O2)C(=O)NCCN1CCCCCC1 (stereo unspecified)	23.0	17.0%	/	5.03*	10.0
O=C(c1c[nH]c2ccc(S(=O)(=O)N3CCC4(CC3)OCCO4)cc2c1=O)N1CCOCC1	0.0	9.0%	/	2.1*	18.0
CN(C)P(=NC(=O)COc1ccc(Cl)cc1Cl)(N(C)C)N(C)C	0.0	4.0%	i	1.06	11.0
CCCc1cc(=O)[nH]c(SC(CC)C(=O)Nc2ccccc2C#N)n1 (stereo unspecified)	9.0	5.0%	i	1.13	7.0
CC1(C)Cc2c(c(-c3ccccc3)nc3[nH][nH]c(=O)c23)CO1	5.0	4.0%	i	1.01	5.0
Fc1ccc(-n2[nH]nnc2=S)cc1N1CCCC1	13.0	7.0%	i	1.11	0.0
Cc1ccc(-c2cc(-c3ccc4c(c3)OCO4)c(C#N)c(N)n2)o1	13.0	15.0%	/	3.81*	16.0
O=C(Nc1ccc(F)cc1)C1CCCCC1	0.0	2.0%	i	1.03	6.0
COCCNc1cc(C)nc2c3c(C)cc(C)nc3nn12	10.0	9.0%	/	3.83*	8.0
O=C(NCCN1CCN(C(=O)c2cc3ccccc3oc2=O)CC1)c1cc2ccccc2oc1=O	3.0	7.0%	i	1.34	17.0
Cc1ccc(-n2ncc3c(=O)n(CC(=O)Nc4cccc(Cl)c4)cnc32)cc1C	3.0	4.0%	i	2.7*	9.0
COC(=O)c1[nH]c2cc(OC)c(OC)cc2c1NC(=O)CN1CCN(Cc2ccccc2)CC1	3.0	9.0%	/	3.72*	15.0
CN(C)C=Nc1ccc2nn(-c3ccccc3)nc2c1	10.0	5.0%	/	2.19*	0.0
COCCN1CCn2c(nc3cc(NC(=O)NC4CCCCC4)ccc32)C1	9.0	9.0%	/	3.72*	8.0
CCOc1cc2c(C)cc(=O)oc2cc1Cl	3.0	8.0%	i	1.8	14.0
CCCCC(=O)Nc1ccccc1C#N	13.0	9.0%	i	1.06	10.0
Cc1ccc(C(C(=O)NC2CCCC2)N(Cc2cccnc2)C(=O)c2snc(C(N)=O)c2N)o1 (stereo unspecified)	9.0	13.0%	i	2.57*	7.0
O=C(O)c1cc(-c2ccco2)[nH]n1	1.0	2.0%	i	1.09	6.0
CC1(C)CC(=O)c2cc(OCC(=O)NCCCN3CCN(c4ccc(F)cc4)CC3)ccc2O1	0.0	5.0%	i	3.65*	9.0
Fc1ccc(-c2cc3nc(-c4ccccc4)cc(N4CCN(CCN5CCOCC5)CC4)n3n2)cc1	1.0	10.0%	/	3.74*	19.0
Cc1cc(F)ccc1S(=O)(=O)Nc1ccccc1C(=O)Nc1ncn[nH]1	9.0	5.0%	/	2.27*	0.0
CC1CCN(C(=O)CSc2nnc(Cc3cc(=O)[nH]c(=O)[nH]3)n2-c2ccc(Cl)cc2)CC1	10.0	5.0%	i	1.01	13.0
CCCSc1nnc(NC(=O)c2sc3nc(-c4cccs4)ccc3c2N)s1	0.0	3.0%	/	4.49*	5.0
CC(=O)NCCn1c(SCc2cc(=O)n3cc(Cl)ccc3n2)nc2ccccc2c1=O	7.0	18.0%	+	2.13*	13.0
CC1=C(C(=O)Nc2ccccc2C)C(c2ccc(C)o2)N2C(=O)CSC2=N1 (stereo unspecified)	13.0	2.0%	i	1.05	5.0
CCOc1ccccc1NC(=O)Cn1cnc2c(cnn2-c2ccc(C)c(C)c2)c1=O	4.0	6.0%	i	1.61	13.0
CCN(CCNC(=O)C1CCN(c2nnc(-n3cccc3)s2)CC1)c1ccccc1	11.0	21.0%	+	0.94	11.0
c1cnc2c(SCc3ccc(-c4nnco4)cc3)cccc2c1	0.0	3.0%	/	3.33*	6.0
O=C(Nc1ccc(-c2nc3ncccc3o2)cc1)c1ccc(Br)o1	8.0	7.0%	/	1.97	0.0
